From PubChem
A selection: hits, their analogues and other compounds. The true share with any hit is near 12%.
BAZ2B inh = BAZ2B (human) inhibition; Potency, µM (titrated, usually from 114 µM), for the others: top-dose activity change, negative = inhibition, hits mostly inhibitors; AlphaScreen BAZ2B-H3K14Ac peptide displacement; hit rate 4.4% among 360,000; Q9UIF8; note: potency is the fitted concentration of half-maximal effect; % is set by controls: 0 for no effect and ±100 for the full control effect; nearly all actives have a fitted effect of over 60% in size
Target sequence (Q9UIF8 whole entry, looked up): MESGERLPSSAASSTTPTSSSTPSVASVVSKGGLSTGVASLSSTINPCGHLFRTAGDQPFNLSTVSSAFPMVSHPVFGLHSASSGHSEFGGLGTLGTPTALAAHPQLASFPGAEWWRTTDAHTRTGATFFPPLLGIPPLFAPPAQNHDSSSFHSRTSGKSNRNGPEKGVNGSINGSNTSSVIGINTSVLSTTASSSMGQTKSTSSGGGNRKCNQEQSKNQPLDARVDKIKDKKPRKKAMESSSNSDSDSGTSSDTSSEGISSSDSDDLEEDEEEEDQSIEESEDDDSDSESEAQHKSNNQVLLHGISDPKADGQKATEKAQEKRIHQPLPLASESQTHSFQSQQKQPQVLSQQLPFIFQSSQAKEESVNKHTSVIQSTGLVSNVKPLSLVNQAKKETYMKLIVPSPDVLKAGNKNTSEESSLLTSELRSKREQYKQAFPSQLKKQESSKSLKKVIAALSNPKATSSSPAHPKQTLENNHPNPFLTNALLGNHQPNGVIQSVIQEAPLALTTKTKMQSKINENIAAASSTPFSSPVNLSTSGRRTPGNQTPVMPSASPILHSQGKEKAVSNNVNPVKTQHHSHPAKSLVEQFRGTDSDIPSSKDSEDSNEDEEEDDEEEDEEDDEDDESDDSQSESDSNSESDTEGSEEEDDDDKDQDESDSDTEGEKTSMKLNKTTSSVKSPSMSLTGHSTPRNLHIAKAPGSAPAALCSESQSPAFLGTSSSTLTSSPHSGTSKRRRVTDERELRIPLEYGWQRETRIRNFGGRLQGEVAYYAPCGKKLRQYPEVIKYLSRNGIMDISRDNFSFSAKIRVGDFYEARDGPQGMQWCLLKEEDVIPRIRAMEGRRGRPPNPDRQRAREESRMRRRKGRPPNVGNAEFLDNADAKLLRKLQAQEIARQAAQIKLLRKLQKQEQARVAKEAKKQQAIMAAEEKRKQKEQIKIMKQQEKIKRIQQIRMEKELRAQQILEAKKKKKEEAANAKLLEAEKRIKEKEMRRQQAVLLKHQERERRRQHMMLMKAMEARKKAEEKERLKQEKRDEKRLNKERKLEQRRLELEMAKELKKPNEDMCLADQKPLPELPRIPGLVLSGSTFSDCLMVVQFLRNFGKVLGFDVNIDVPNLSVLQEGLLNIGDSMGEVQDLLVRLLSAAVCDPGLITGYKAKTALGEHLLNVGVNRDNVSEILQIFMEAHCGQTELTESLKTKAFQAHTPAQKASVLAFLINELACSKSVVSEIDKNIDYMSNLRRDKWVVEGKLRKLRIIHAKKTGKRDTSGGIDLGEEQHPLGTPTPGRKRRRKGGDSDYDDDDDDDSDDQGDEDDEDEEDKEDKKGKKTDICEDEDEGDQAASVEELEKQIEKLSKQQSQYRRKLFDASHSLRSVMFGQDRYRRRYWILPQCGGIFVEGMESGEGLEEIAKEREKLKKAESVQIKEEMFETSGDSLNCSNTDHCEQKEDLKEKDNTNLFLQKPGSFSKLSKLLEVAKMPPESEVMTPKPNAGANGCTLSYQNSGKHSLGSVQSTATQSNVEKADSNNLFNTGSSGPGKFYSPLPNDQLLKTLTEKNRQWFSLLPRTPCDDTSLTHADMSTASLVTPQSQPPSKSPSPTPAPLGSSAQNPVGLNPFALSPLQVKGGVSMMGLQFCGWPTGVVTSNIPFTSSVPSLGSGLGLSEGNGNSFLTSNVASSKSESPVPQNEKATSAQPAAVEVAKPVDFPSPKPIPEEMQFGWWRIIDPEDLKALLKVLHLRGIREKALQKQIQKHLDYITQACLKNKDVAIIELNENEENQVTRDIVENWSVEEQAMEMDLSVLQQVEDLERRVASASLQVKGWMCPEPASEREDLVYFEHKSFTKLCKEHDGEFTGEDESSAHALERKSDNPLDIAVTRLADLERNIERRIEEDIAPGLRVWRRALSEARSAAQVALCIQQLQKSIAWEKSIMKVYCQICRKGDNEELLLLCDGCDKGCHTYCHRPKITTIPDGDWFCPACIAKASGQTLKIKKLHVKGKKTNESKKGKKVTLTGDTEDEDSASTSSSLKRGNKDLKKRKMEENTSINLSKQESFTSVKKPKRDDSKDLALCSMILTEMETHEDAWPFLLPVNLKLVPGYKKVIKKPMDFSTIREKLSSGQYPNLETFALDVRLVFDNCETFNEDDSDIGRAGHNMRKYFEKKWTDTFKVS
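In this displacement format the biotinylated H3(5-23) peptide acetylated at Lys14 serves as ligand at 50 nM, with BAZ2B at 50 nM in PBS pH 7.4 containing 0.01% Tween-20. Donor and acceptor beads are 10 ug/mL final.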
HP1b chromo inh = HP1-beta chromodomain-methylated histone interaction inhibition; Potency, µM (highest dose often 114 µM), inactives show at the top dose activity change, negative = inhibition, usual class: inhibitors; AlphaScreen HP1-beta / biotin-H3K9me3 peptide binding; AID 540317; hit rate 0.56% among 390,000; P83916; note: potency is the fitted concentration of half-maximal effect; nearly all actives have a fitted effect of over 70% in size
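Compound inhibition of the preformed complex between 50 nM HP1-beta and 50 nM biotinylated H3K9me3 peptide was read by AlphaScreen. Buffer was PBS pH 7.4 with 0.01% Tween-20. Incubations ran 30 min at room temperature, with 10 ug/mL donor/acceptor beads.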
PLK1 PBD block = blocks phosphopeptide binding to human PLK1 polo-box domain; Plk1 PBD binding of FITC phosphopeptide, fluorescence polarization; hit rate 2.8% among 360,000; P53350; AID 720504; Potency, µM, without a hit: max response, negative = inhibition, most hits filed as inhibitors; note: potency is the fitted concentration of half-maximal effect; series mostly up to about 57 µM; % is set by controls: 0 for no effect and ±100 for the full control effect; nearly all actives have a fitted effect of over 65% in size
G9a block = G9a (human) methyltransferase inhibition; Q96KQ7; Potency, µM (highest dose often 102 µM), inactives show top-dose activity, negative = inhibition, actives largely listed as inhibitors; hit rate 8.8% among 350,000; G9a H3K9 monomethylation, AlphaScreen, 2 h; note: potency is the fitted concentration of half-maximal effect; % is set by controls: 0 for no effect and ±100 for the full control effect; nearly all actives have a fitted effect of over 75% in size
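G9a (20 nM) was preincubated 15 min with compound, then reacted 2 h at room temperature with 500 nM biotin-H3K9 peptide and 20 µM SAM. Monomethyl-H3K9 detected by AlphaScreen using anti-H3K9me1 antibody.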
JMJD2A Tudor inh = blocks the human JMJD2A Tudor domain; O75164; AlphaScreen JMJD2A-Tudor / H3K4me3 peptide binding; Potency, µM (titrated, usually from 114 µM), for the others: at the top dose activity change, negative = inhibition, actives largely listed as inhibitors; hit rate 4.4% among 390,000; AID 504339; note: potency is the fitted concentration of half-maximal effect; % is set by controls: 0 for no effect and ±100 for the full control effect; nearly all actives have a fitted effect of over 50% in size
PI5P4Ka inh = blocks human PI5P4K alpha kinase activity | P48426 | PI5P4Kalpha enzyme, ADP-Glo luminescence, 60 min; stronger effect = lower value | AID 652105 | max response, % | hit rate 1.2% among 330,000; active = max response of -50% or lower; inconclusive = between -30% and -50%; inactive = -30% or higher; note: value at the top dose of about 77 µM; % is set by controls: 0 for no effect and ±100 for the full control effect
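ADP-Glo luminescence end-point after a 60 min room-temperature kinase reaction. PI5P4Kalpha and substrate in HEPES pH 7.4 buffer with EGTA, 0.1% CHAPS and 5% DMSO; ATP at 5 microM final.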
Numbers without * were called inactive; ? = inconclusive; / = no result given; [ ] = another dose, or the depositor's remark. Unless noted, calls come from the whole dose curve; as a rule, active = well fitted curve in the direction sought with a large enough effect; inconclusive = small, poorly fitted or top-dose-only effect, or another doubt; inactive = no such curve, though single readings can be large; an effect the other way counts as inactive or inconclusive.

SMILES	BAZ2B inh	HP1b chromo inh	PLK1 PBD block	G9a block	JMJD2A Tudor inh	PI5P4Ka inh
CC1(c2ccc(OC(F)F)cc2)NC(=O)N(CC(=O)Nc2ccc3[nH]c(=O)[nH]c3c2)C1=O (centres undefined)	-6.1%	-14.9%	-6.4%	56.2µM*	-25.6%	-3.9
CCn1c(CC2C(=O)N(C)c3ccccc32)nc2ccccc2c1=O (centres undefined)	-1.2%	3.8%	/	-31.0%[59 µM]	-14.5%	/
O=C(CCCCn1c(=O)c2ccccc2n(CC(=O)Nc2ccc(F)cc2F)c1=O)NCc1ccccc1Cl	-0.6%	27.7%	/	-25.9%[59 µM]	-4.1%	/
COc1cccc(Cn2c(=O)c(-c3cccc(Cl)c3)nc3cncnc32)c1	/	/	/	0.3%[12.7 µM]	/	/
COc1ccc(NC(=O)Nc2nnc(N3CCC(C)CC3)s2)cc1OC	-0.9%	15.3%	-18.6%	?	-11.7%	-9.3
O=C(NNC(=S)NC(=O)c1ccc(F)cc1)c1cccnc1	7.2%	5.9%	-8.0%	11.2µM*	-8.1%	-8.2
Cc1ccc(-c2nc3ccccn3c2Nc2ccccc2)o1	-31.1%	11.8%	-24.1%	50.1µM*	-8.4%	2.3
COc1ccc(CN2C(=O)c3cccnc3C2Nc2ccc(C)cc2)cc1 (centres undefined)	?	-19.4%	?	-31.5%[59 µM]	-11.5%[57.1 µM]	-7.1
COc1ccc(-n2c(COc3ccc4c(c3)OCO4)nnc2SCC(=O)O)cc1	-26.8%	20.8%	-8.5%	50.1µM*	-21.1%	-19.2
NC(=O)CSc1nccn1Cc1ccccc1	-1.6%	18.1%	-5.8%	-25.0%	2.2%	-2.4
CN(C)CCCN(Cc1ccccc1)C(=S)Nc1cccc(C(F)(F)F)c1	-5.9%	32.6%	6.0%	70.8µM*	-8.1%	2.5
CCOC(=O)c1cc(S(=O)(=O)N2CCN(c3ccccc3)CC2)[nH]n1	-31.6%	2.8%[57 µM]	/	?	-16.3%	/
COc1cc(C2C(C(C)=O)=C(O)C(=O)N2CCN2CCOCC2)ccc1O (centres undefined)	-4.0%	19.1%	-6.5%	50.1µM*	-22.2%	-1.9
Cn1cccc1C(=S)N1CCOCC1	9.0%	-15.1%	?	?	-10.5%	-7.6
CN(C)S(=O)(=O)c1ccc(N2CCCC2)c(C(=O)Nc2ccc(F)cc2F)c1	7.8%	12.7%	0.8%	11.2µM*	-11.0%	-7.8
Cn1c(C(=O)N2CCCC(C(=O)NCc3ccc4c(c3)OCO4)C2)cc2sccc21 (centres undefined)	?	10.4%	-4.8%	50.1µM*	-13.4%	-0.4
O=C(NCCCN1CCCC1)C1CCN(C(=O)c2cc3sccc3n2Cc2ccc(F)cc2)CC1	?	16.3%	-2.2%	50.1µM*	-18.9%	/
COCCn1c(=O)sc2ccccc2c1=O	-0.4%	3.1%	2.99µM*	1.5%	14.1µM*	-29.6
CCc1nnc(NC(=O)CC(=O)Nc2ccccc2C(=O)O)s1	8.5%	14.5%	1.1%	0.5%[59 µM]	?	/
COc1ccc(/C=C2\SC(=O)N(CC(=O)Nc3cccnc3)C2=O)cc1OC	-16.2%	61.5%	-16.1%	?	-17.3%	-10.4
CC1CC(C)CN(C(=O)COC(=O)CN2C(=O)c3ccccc3C2=O)C1 (centres undefined)	/	-3.9%	-12.5%	/	-15.9%	-0.8
CCC(C)NC(=O)c1ccc2nc(-c3cccs3)c(-c3cccs3)nc2c1 (centres undefined)	/	0.8%[57 µM]	/	/	-10.8%[57.1 µM]	/
Nc1c(S(=O)(=O)O)cc(Nc2ccc(Nc3nc(Cl)nc(Nc4ccc(S(=O)(=O)O)cc4)n3)c(S(=O)(=O)O)c2)c2c1C(=O)c1ccccc1C2=O	/	/	/	1µM*	/	/
O=C(Nc1ccc(S(=O)(=O)N2CCCCC2c2cccnc2)cc1)c1ccc(Br)cc1 (centres undefined)	-12.7%	28.4%[57 µM]	/	6.0%[59 µM]	-13.5%	/
CC1(C)CC2(CC(c3ccccc3F)c3ccc(O)c(O)c3O2)NC(=S)N1 (centres undefined)	44.7µM*	?	18.9µM*	/	39.8µM*	-56.0*
SMILES	BAZ2B inh	HP1b chromo inh	PLK1 PBD block	G9a block	JMJD2A Tudor inh	PI5P4Ka inh
Cn1c(=O)c(=O)n(C)c2cc(S(=O)(=O)CCC(=O)N3CCOCC3)ccc21	-1.6%	11.4%	26.7µM*	-38.6%[59 µM]	?	-0.7
CCn1c(SCC(=O)Nc2ccc(N(C)C)cc2)nnc1C1CC1	-19.5%	13.4%	-0.4%	39.8µM*	-8.7%	-7.5
CCc1n[nH]c(=S)n1/N=C/c1ccc(NC(C)=O)cc1	?	-23.7%	?	8.91µM*	5.01µM*	1.1
Oc1ccc(/C=N/NC(=S)Nc2cccnc2)cc1	-22.2%	27.1%	2.6%	53.1%[12.7 µM]	-5.1%	-6.6
O=C(NNC(=O)c1ccc([N+](=O)[O-])cc1)c1ccc(F)cc1	/	31.8%	-1.9%	/	-7.0%	2.3
COc1cc(/C=C/c2[nH]c(=O)[nH]c(=O)c2[N+](=O)[O-])cc(OC)c1O	-25.3%	20.0%	-2.0%	9.0%	-12.0%	-88.0*
CCCN1CCc2c(sc(NC(=O)CCS(=O)(=O)c3ccccc3)c2C(N)=O)C1	-17.2%	-5.8%	-7.9%	?	-10.4%	4.2
O=C(NCc1cccnc1)c1cc(C(=O)NCc2cccnc2)cc([N+](=O)[O-])c1	/	/	-4.8%	/	/	-4.1
COc1ccc(N2CCN(CC(=O)Nc3cccc(S(=O)(=O)N4CCOCC4)c3)CC2)cc1	35.5µM*	-65.3%	-6.6%	14.1µM*	7.94µM*	2.4
CNC(=S)N/N=C/c1c2ccccc2c(Cl)c2ccccc12	-18.7%	14.0%	?	17.8µM*	-7.4%	-10.4
CCOc1ccc(C2C(C(=O)Nc3ccccc3)=C(C)Nc3nc(-c4ccccc4Cl)nn32)cc1OC (centres undefined)	-16.4%	0.3%	/	-7.9%[59 µM]	-5.9%	/
O=C1CCCC2=C1C1O[C@](CCCCN3C(=O)c4ccccc4C3=O)(Cc3c1ccc1ccccc31)O2	-31.7%[22.9 µM]	/	/	/	/	/
COC(=O)C1(C)NC(c2cccc(C)c2)C2C(=O)N(c3ccc(F)cc3)C(=O)C21 (centres undefined)	-1.9%	55.0%	3.7%	16.3%	2.7%	5.1
Cc1ccc2nsnc2c1S(=O)(=O)Nc1cccc2nsnc12	-37.9%	14.6%	-10.1%	44.7µM*	-22.9%	-17.3
Cn1c(=O)oc2cc(S(=O)(=O)NC(Cc3ccccc3)C(=O)NCc3ccccc3Cl)ccc21 (centres undefined)	0.8%[57.1 µM]	42.1%	/	3.9%[59 µM]	6.4%	/
